Source: PubChem BioAssay AID1159580 (chemical genetic matrix, 2015)
Several values for one entry are separate records, joined by “and”; a condition that tells them apart may be missing. Identical values can stand only once. Hit rate of the full screen: of about 5,500 compounds, about 2,000 (36%) were called active. About 18% were inconclusive and are not listed. Rule as the data show it: active = normalized growth mostly below about 0.91 (no sharp cut-off); inconclusive = no clear call, values can overlap the other calls; inactive = mostly above about 0.92. The list shows a part of the results.

Assay: chemical genetic growth profiling, strain panel (AID 1159580);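 also: tested at 20 µM; growth read once vehicle control cultures reached saturation at 30 °C; 1 = growth at the plate median or of vehicle wells; lower values mean less growth of the strain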
Conditions: S. cerevisiae deletion strains, growth OD

Measured: normalized growth

O=C(O)CNCP(=O)(O)O
inactive: locus YAL013W, strain DEP1, active compounds read low 0.998 | locus YAL021C, strain ccr4, active compounds read low 1.04 | locus YAL026C, strain drs2, active compounds read low 1.02 | locus YAL030W, strain snc1, active compounds read low 1.02 | locus YBL061C, strain skt5, active compounds read low 1.01 | locus YBR009C, strain hhf1, active compounds read low 1.01 | locus YBR021W, strain FUR4, active compounds read low 0.992 | locus YBR023C, strain chs3, active compounds read low 1.02 | locus YBR171W, strain sec66, active compounds read low 1.04 | locus YBR229C, strain ROT2, active compounds read low 1 | locus YBR231C, strain swc5, active compounds read low 1.02 | locus YBR279W, strain paf1, active compounds read low 1.02 | locus YCL011C, strain gbp2, active compounds read low 1.02 | locus YCL016C, strain dcc1, active compounds read low 1.02 | locus YCL029C, strain bik1, active compounds read low 1.01 | locus YCL061C, strain MRC1, active compounds read low 1.01 | locus YCL069W, strain vba3, active compounds read low 1.02 | locus YCR088W, strain abp1, active compounds read low 1.01 | locus YDL005C, strain med2, active compounds read low 1.03 | locus YDL035C, strain GPR1, active compounds read low 1.02 | locus YDL040C, strain nat1, active compounds read low 1.02 | locus YDL074C, strain BRE1, active compounds read low 1.04 | locus YDL101C, strain DUN1, active compounds read low 1.02 | locus YDL134C, strain PPH21, active compounds read low 1.01 | locus YDL185W, strain tfp1, active compounds read low 1.01 | locus YDL192W, strain arf1, active compounds read low 1.01 | locus YDR001C, strain nth1, active compounds read low 1.01 | locus YDR069C, strain doa4, active compounds read low 1.02 | locus YDR101C, strain arx1, active compounds read low 1 | locus YDR137W, strain rgp1, active compounds read low 1.02 | locus YDR150W, strain NUM1, active compounds read low 0.997 | locus YDR159W, strain sac3, active compounds read low 1.02 | locus YDR162C, strain NBP2, active compounds read low 1 | locus YDR195W, strain ref2 1.01 | locus YDR297W, strain sur2, active compounds read low 1.01 | locus YDR318W, strain mcm21, active compounds read low 1.02 | locus YDR334W, strain swr1, active compounds read low 1.03 | locus YDR335W, strain msn5, active compounds read low 1.02 | locus YDR388W, active compounds read low 1.01 | locus YDR392W, strain spt3, active compounds read low 1.03 | locus YDR502C, strain sam2, active compounds read low 1.01 | locus YEL003W, strain gim4, active compounds read low 1.01 | locus YEL037C, strain rad23, active compounds read low 1.01 | locus YEL061C, strain CIN8 (second series), active compounds read low 1.02 | locus YEL061C, strain CIN8, active compounds read low 0.998 | locus YER015W, strain faa2, active compounds read low 1.02 | locus YER016W, strain bim1, active compounds read low 1.01 | locus YER110C, active compounds read low 1.02 | locus YER111C, strain swi4, active compounds read low 1.01 | locus YER155C, strain BEM2 (second series), active compounds read low 1.02 | locus YER155C, strain BEM2, active compounds read low 1.01 | locus YER167W, strain BCK2, active compounds read low 0.999 | locus YFR010W, strain ubp6, active compounds read low 1.02 | locus YGL078C, strain dbp3, active compounds read low 1.01 | locus YGL086W, strain mad1, active compounds read low 1 | locus YGL167C, strain pmr1, active compounds read low 1.02 | locus YGL173C, strain kem1, active compounds read low 1.01 | locus YGL227W, strain vid30, active compounds read low 1.02 | locus YGL240W, strain doc1, active compounds read low 1.02 | locus YGL248W, strain PDE1, active compounds read low 1.02 | locus YGL253W, strain hxk2, active compounds read low 1.01 | locus YGR078C, strain PAC10, active compounds read low 1.01 | locus YGR135W, strain pre9, active compounds read low 1.02 | locus YGR229C, strain SMI1, active compounds read low 1.02 | locus YGR252W, strain gcn5, active compounds read low 1.01 | locus YHR013C, strain ard1, active compounds read low 1.06 | locus YHR027C, strain rpn1, active compounds read low 1 | locus YHR030C, strain SLT2, active compounds read low 1.01 and 0.97 | locus YHR079C, strain IRE1 (second series), active compounds read low 1.01 | locus YHR079C, strain IRE1, active compounds read low 0.992 | locus YHR094C, strain hxt1, active compounds read low 1 | locus YHR129C, strain ARP1, active compounds read low 1.01 | locus YHR142W, strain chs7, active compounds read low 1.02 | locus YHR200W, strain rpn10, active compounds read low 1.01 | locus YIL066C, strain RNR3, active compounds read low 1.02 | locus YIL073C, strain SPO22, active compounds read low 1.08 | locus YIL125W, strain kgd1, active compounds read low 1.01 | locus YIR030C, strain dcg1, active compounds read low 1.01 | locus YJL092W, strain hpr5, active compounds read low 1.02 | locus YJL095W, strain BCK1 (second series), active compounds read low 1.01 | locus YJL095W, strain BCK1, active compounds read low 1.01 and 0.975 | locus YJL115W, strain asf1, active compounds read low 1.02 | locus YJL129C, strain trk1, active compounds read low 1.03 | locus YJL134W, strain LCB3, active compounds read low 1.01 | locus YJL154C, strain vps35, active compounds read low 1.02 | locus YJL164C, strain tpk1, active compounds read low 1.02 | locus YJL166W, strain qcr8, active compounds read low 1.02 | locus YJL168C, strain set2, active compounds read low 1.01 | locus YJL187C, strain SWE1 (second series), active compounds read low 1.01 | locus YJL187C, strain SWE1, active compounds read low 1.01 | locus YJR043C, strain POL32, active compounds read low 1.01 | locus YJR066W, strain TOR1, active compounds read low 0.926
